A short description of test [1]: Primary qHTS for small molecule stabilizers of the endoplasmic reticulum resident proteome: Secreted ER Calcium Modulated Protein (SERCaMP) assay (AID 1508630). Note: % is set by controls: 0 for no effect and ±100 for the full control effect. The essentials:
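The SH-SY5Y reporter protocol was run at 3 concentrations up to 38.3 uM (primary) or 11 concentrations (follow-up): 16 h compound, 100 nM thapsigargin for 4 h, then extracellular luciferase luminescence.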
In general terms: qHTS replaces the single test concentration by a dilution series.

Test [2] addresses Cytochrome P450 2D6 (Homo sapiens) (UniProt P10635). Description: Cytochrome P450 family 2 subfamily D member 6 (CYP2D6) small molecule antagonists: luciferase biochemical (cell-free) qHTS assay (AID 1645840; active = well fitted curve in the direction sought with a large enough effect in the repeat runs; an effect the other way counts as inactive or inconclusive; note: nearly all actives have a fitted effect of over 55% in size; note: potency is the fitted concentration of half-maximal effect; for activity change, negative = inhibition: series mostly up to about 57 µM; % is set by controls: 0 for no effect and ±100 for the full control effect). Put shortly:
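P450-Glo CYP2D6 system: proluciferin substrate converted by enzyme to luciferin, read by luminescence proportional to activity. Enzyme-substrate mix with compound 10 min at room temperature, then NADPH regeneration 1 h before detection reagent.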

Test [3] concerns the target Cytochrome P450 2C9 (Homo sapiens) (UniProt P11712). Put plainly: Cytochrome P450 family 2 subfamily C member 9 (CYP2C9) small molecule antagonists: luciferase biochemical (cell-free) qHTS assay (AID 1645842; active = well fitted curve in the direction sought with a large enough effect in the repeat runs; an effect the other way counts as inactive or inconclusive; note: nearly all actives have a fitted effect of over 55% in size; note: potency is the fitted concentration of half-maximal effect; for activity change, negative = inhibition: series mostly up to about 57 µM; % is set by controls: 0 for no effect and ±100 for the full control effect). Put shortly: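 P450-Glo CYP2C9 system: proluciferin substrate with enzyme in mix containing 0.4% BSA, 10 min at room temperature, then NADPH regeneration solution added and incubated 1 h at 37C. Detection reagent stopped reaction; luminescence read after 20 min as RLU.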

Test [4] can be described thus: Primary qHTS for inhibitors of nuclear receptor binding SET domain protein 2 (NSD2) in an isogenic RCH-ACV NSD2 p.E1099K mutant (9B) (AID 1645876). Note: nearly all actives have a fitted effect of over 70% in size. Note: potency is the fitted concentration of half-maximal effect.
A short description of test [5]: Primary qHTS for inhibitors of nuclear receptor binding SET domain protein 2 (NSD2) in an RCH-ACV wild type WT cells (2C) (AID 1645877). Note: nearly all actives have a fitted effect of over 70% in size. Note: potency is the fitted concentration of half-maximal effect.
For another test, the target named is Papain (Carica papaya) (UniProt P00784). Put plainly: Primary qHTS assay for inhibitors of the protease papain (AID 1645873).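 Note: papain turnover of Z-FR-AMC read as the AMC fluorescence gain over 10 min; series mostly up to about 50 µM; % is set by controls: 0 for no effect and ±100 for the full control effect.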
For test [6], the target named is N-terminal Xaa-Pro-Lys N-methyltransferase 1 (Homo sapiens) (UniProt Q9BV86). Description: Confirmatory qHTS for Inhibitors of N-terminal methyltransferase 1 (NTMT1): MTaseGlo Assay (AID 1645874).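 Note: luminescence from SAH made as NTMT1 methylates SPKRIA peptide using SAM; series mostly up to about 100 µM; 0% = DMSO control and -100% = no-enzyme control; nearly all actives have a fitted effect of over 65% in size.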 The essentials: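 SPKRIA peptide at 1 uM was methylated by 125 nM NTMT1 using 100 uM SAM over 30 min at room temperature, following a 15 min compound preincubation. Product SAH was detected luminescently.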

Values joined by “and” are separate entries in the source; they are usually repeats but may differ in a detail not shown here. Equal values may be shown once. Inconclusive results are not listed. Active and inactive are the calls of the source. Unless noted, calls come from the whole dose curve; as a rule, active = well fitted curve in the direction sought with a large enough effect; inconclusive = small, poorly fitted or top-dose-only effect, or another doubt; inactive = no such curve, though single readings can be large; an effect the other way counts as inactive or inconclusive.

Cytochrome P450 2C9 (Homo sapiens), sequence (P11712 whole entry, looked up): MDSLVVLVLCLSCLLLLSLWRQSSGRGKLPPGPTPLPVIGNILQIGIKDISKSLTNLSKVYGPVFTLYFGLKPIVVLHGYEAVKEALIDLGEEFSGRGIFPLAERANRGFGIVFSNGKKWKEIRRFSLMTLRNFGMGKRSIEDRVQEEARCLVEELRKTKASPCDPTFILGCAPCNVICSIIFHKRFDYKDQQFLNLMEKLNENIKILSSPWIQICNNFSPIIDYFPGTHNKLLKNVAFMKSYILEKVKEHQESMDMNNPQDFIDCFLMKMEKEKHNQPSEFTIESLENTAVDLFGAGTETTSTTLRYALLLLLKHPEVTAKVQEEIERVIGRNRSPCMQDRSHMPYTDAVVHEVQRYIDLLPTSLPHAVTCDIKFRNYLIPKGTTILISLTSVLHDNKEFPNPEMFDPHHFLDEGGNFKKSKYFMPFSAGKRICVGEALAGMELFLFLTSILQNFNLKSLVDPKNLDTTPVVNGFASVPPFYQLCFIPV
Cytochrome P450 2D6 (Homo sapiens), sequence (P10635 whole entry, looked up): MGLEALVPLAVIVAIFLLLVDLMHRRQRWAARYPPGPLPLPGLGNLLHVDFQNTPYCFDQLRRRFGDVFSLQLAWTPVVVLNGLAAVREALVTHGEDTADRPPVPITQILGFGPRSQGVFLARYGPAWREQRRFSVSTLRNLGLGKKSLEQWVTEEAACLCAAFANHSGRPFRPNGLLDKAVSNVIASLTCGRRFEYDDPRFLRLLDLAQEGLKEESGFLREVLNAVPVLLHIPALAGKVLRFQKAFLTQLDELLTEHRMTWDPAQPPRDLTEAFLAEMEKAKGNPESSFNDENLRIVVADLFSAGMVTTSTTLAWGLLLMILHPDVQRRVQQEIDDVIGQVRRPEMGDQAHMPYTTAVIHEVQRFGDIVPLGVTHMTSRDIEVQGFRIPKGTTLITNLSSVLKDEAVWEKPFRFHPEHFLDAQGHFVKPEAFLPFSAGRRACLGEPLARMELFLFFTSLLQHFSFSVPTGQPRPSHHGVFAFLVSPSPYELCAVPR
Papain (Carica papaya), sequence (P00784 whole entry, looked up): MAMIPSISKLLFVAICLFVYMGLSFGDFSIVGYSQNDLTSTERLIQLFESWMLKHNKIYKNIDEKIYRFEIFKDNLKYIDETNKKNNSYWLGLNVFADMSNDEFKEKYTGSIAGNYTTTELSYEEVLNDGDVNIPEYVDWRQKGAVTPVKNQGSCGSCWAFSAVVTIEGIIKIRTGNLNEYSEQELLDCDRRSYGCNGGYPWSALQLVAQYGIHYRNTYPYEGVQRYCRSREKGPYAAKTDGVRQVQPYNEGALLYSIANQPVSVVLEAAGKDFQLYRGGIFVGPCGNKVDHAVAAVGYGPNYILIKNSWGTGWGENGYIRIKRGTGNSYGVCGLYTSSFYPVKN
N-terminal Xaa-Pro-Lys N-methyltransferase 1 (Homo sapiens), sequence (Q9BV86 whole entry, looked up): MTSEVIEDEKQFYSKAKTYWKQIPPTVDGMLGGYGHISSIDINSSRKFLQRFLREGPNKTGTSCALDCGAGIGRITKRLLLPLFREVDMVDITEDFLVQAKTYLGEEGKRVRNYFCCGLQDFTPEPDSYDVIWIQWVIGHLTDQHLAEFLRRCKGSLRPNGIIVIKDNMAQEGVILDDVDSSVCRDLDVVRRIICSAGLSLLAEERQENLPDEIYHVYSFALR

As for `Nc1ncnc2c1c(-c1cccc(OCc3ccccc3)c1)cn2C1CC(CN2CCCC2)C1` (stereo not given), the Potency result in test [1] was “inactive”. Besides, the Potency was 12 µM (active) in test [2], 16.9 µM (active) in test [3], 11.8 µM (active) in test [4] and 10.5 µM (active) in test [5].

For the molecule `COc1cc(C(=O)N2CCC(N3CCN(C)CC3)CC2)ccc1Nc1ncc2c(n1)N(C)c1ccccc1C(=O)N2C`, the Potency entry in test [1] and in test [2] was “inactive” in each case. Moreover, the Potency in test [4] is 1.15 µM (active) and 1.48 µM (active); in test [5], 1.45 µM (active) and 1.86 µM (active).

With `Cn1c(CNc2ccc(C(=N)N)cc2)nc2cc(C(=O)N(CCC(=O)O)c3ccccn3)ccc21`, the Potency entry in test [1], in test [4] and in test [5] was “inactive” throughout. The Potency in test [3] is 10.7 µM (active).

On to `CC(C)(O)c1cc2nc(-c3cnc(N)nc3)nc(N3CCOCC3)c2s1`, for which the Potency result in test [1] and in test [2] was “inactive” throughout. The Potency in test [4] and in test [5] was 0.372 µM (active) throughout.

`CC(C)(O)CCc1ccc(OCc2cc(-c3cccc(OC(F)F)c3)c3ncccc3c2)cc1`: the Potency entry in test [1] is “inactive”. Further, the Potency in test [4] is 20.9 µM (active).

As to `O=c1c2ccccc2nc2n1CCc1c-2[nH]c2ccccc12`, the Potency result in test [1], in test [4] and in test [5] was “inactive” throughout. Also, the result with Papain (Carica papaya) was inactive.

For the molecule `Cc1nc(N)ncc1-c1nc(N2CCOCC2)c2sc(C(C)(C)O)cc2n1`, the Potency entry in test [1] is “inactive”. For the same molecule, the Potency was 81.7 nM (active) and 590 nM (active) in test [4]; 115 nM (active) and 468 nM (active) in test [5].

For `CC(C)c1cc(-c2n[nH]c(=O)n2-c2ccc3c(ccn3C)c2)c(O)cc1O`, the Potency entry in test [1] is “inactive”. For the same molecule, the Potency in test [3] was 1.69 µM (active); in test [4] it was 25.8 nM (active) and 29.5 nM (active); in test [5], 25.8 nM (active) and 29.5 nM (active).

For the molecule `CNc1nccc(-c2cccnc2Oc2cc(C(=O)Nc3cccc(C(F)(F)F)c3)ccc2C)n1`, the Potency entry in test [1] was “inactive”. The Potency in test [3] is 3.01 µM (active); in test [4] it was 2.58 µM (active) and 3.72 µM (active); in test [5] it was 4.09 µM (active).

Regarding `COc1ccc2c(c1)CC[C@@H](CN(C)CC(=O)O)[C@H]2c1ccccc1`, the Potency result in test [1], in test [2], in test [3], in test [4] and in test [5] was “inactive” in each case.

Take `O=C(c1ccc(Nc2nccc(-c3cc4ccccc4s3)n2)cc1)N1CCC(N2CCCC2)CC1`: the Potency entry in test [1] and in test [3] was “inactive” each time. Besides, the Potency in test [4] is 1.45 µM (active) and 1.66 µM (active); in test [5], 1.63 µM (active) and 1.66 µM (active).

As to `Nc1ccn([C@@H]2CS[C@H](CO)O2)c(=O)n1`, the Potency entry in test [1], in test [2], in test [3], in test [4] and in test [5] was “inactive” each time.

Regarding `C=C1C(=CC=C2CCC[C@]3(C)[C@@H]([C@H](C)C=C[C@H](C)C(C)C)CC[C@@H]23)C[C@@H](O)C[C@@H]1O`, the Potency entry in test [1], in test [4] and in test [5] was “inactive” throughout. Further, the Potency in test [3] was 9.52 µM (active).

As for `CNC(=O)c1ccccc1Nc1nc(Nc2ccc(N3CCOCC3)cc2OC)ncc1Cl`, the Potency entry in test [1] is “inactive”. The Potency is 0.301 µM (active) in test [3]; 2.05 µM (active) and 2.35 µM (active) in test [4]; 649 nM (active) and 1.05 µM (active) in test [5].

Turning to `COc1ccc(CC2c3cc(OC)c(OC)cc3CC[N+]2(C)CCC(=O)OCCCCCOC(=O)CC[N+]2(C)CCc3cc(OC)c(OC)cc3C2Cc2ccc(OC)c(OC)c2)cc1OC` (stereo not given), the activity change, negative = inhibition in test [1] is 101% [at 7.35 µM] (inactive). Besides, the Potency result in test [3] is “inactive”. The Potency in test [4] and in test [5] was 23.5 µM (active) throughout.

With `CCn1cc(-c2ccnc3[nH]c(-c4cccc(CN(C)C)c4)cc23)c(-c2ccc(NC(=O)N(C)C)cc2)n1`, the Potency entry in test [1] is “inactive”. The Potency is 19 µM (active) in test [2]; 21.3 µM (active) in test [3]; 112 nM (active) and 1.86 µM (active) in test [4]; 36.6 nM (active) and 37.2 nM (active) in test [5].

Regarding `Cc1coc2c1C(=O)C(=O)c1c-2ccc2c1CCCC2(C)C`, the Potency result in test [1] and in test [4] was “inactive” throughout. Also, the Potency in test [2] is 23.9 µM (active).

Consider `COc1cc2c(NC3CCN(C(C)C)CC3)nc(C3CCCCC3)nc2cc1OCCCN1CCCC1`, for which the Potency entry in test [1] and in test [6] was “inactive” each time. Also, the Potency in test [4] was 9.16 µM (active) and 8.33 µM (active); in test [5], 11.5 µM (active) and 6.61 µM (active).

Regarding `O=C(O)[C@H](Cc1c[nH]c2ccccc12)N1C(=O)c2ccccc2C1=O`, the Potency result in test [1] and in test [4] was “inactive” in each case.

For the molecule `C=CC(=O)Nc1cc2c(Nc3ccc(F)c(Cl)c3)ncnc2cc1OCCCN1CCOCC1`, the Potency result in test [1] and in test [3] was “inactive” each time. Besides, the Potency in test [4] was 1.68 µM (active) and 2.95 µM (active); in test [5], 1.5 µM (active) and 2.95 µM (active).

Take `COc1cc2c(Oc3ccc(-c4cnc(Nc5ccc(F)cc5)n(C)c4=O)cc3F)ccnc2cc1OCCCN1CCOCC1`: the Potency entry in test [1], in test [2] and in test [3] was “inactive” each time. Moreover, the Potency in test [4] was 4.09 µM (active) and 1.48 µM (active); in test [5], 4.59 µM (active) and 2.09 µM (active).

Take `C[C@@]12O[C@@H](C[C@]1(O)CO)n1c3ccccc3c3c4c(c5c6ccccc6n2c5c31)CNC4=O`: the Potency result in test [1] is “inactive”. The Potency in test [4] and in test [5] was 0.0661 µM (active) in each case.

Turning to `C=CCn1c(=O)c2cnc(Nc3ccc(N4CCN(C)CC4)cc3)nc2n1-c1cccc(C(C)(C)O)n1`, the Potency entry in test [1] and in test [2] was “inactive” throughout. Besides, the Potency in test [4] was 290 nM (active) and 372 nM (active); in test [5], 230 nM (active) and 468 nM (active).

Consider `COc1cc(C)c(Sc2cnc(NC(=O)c3ccc(CNC(C)C(C)C)cc3)s2)cc1C(=O)N1CCN(C(C)=O)CC1` (stereo not given), for which the Potency entry in test [1] is “inactive”. For the same molecule, the Potency in test [2] is 21.3 µM (active); in test [3], 0.536 µM (active); in test [4], 8.33 µM (active) and 7.28 µM (active); in test [5] it was 8.33 µM (active) and 5.78 µM (active).
